BoNT-A LC inh2 – BoNT/A light chain protease inhibitors, primary screen, biochemical, flow cytometry, MLPCN library; Botulinum neurotoxin type A light chain protease (Clostridium botulinum A str. ATCC 3502); multiplex microsphere protease substrate cleavage; inhibition, % at 10 µM; hit rate 0.17% among 360,000; also: plate controls were buffer without enzyme for full effect and enzyme alone for no effect
FBA Mtb inh – Mtb FBA enzyme inhibitors, primary screen, biochemical, fluorescence, strain H37Rv; inhibition, % at 1 µM; purified M. tuberculosis FBA, fluorescence read-out; hit rate 2.3% among 360,000; Fructose-bisphosphate aldolase (Mycobacterium tuberculosis (strain ATCC 25618 / H37Rv)), …; in the data active = inhibition above about 27%;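 also: 0% = vehicle and 100% = reference inhibitor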
Target sequence (P9WQA3 whole entry, looked up): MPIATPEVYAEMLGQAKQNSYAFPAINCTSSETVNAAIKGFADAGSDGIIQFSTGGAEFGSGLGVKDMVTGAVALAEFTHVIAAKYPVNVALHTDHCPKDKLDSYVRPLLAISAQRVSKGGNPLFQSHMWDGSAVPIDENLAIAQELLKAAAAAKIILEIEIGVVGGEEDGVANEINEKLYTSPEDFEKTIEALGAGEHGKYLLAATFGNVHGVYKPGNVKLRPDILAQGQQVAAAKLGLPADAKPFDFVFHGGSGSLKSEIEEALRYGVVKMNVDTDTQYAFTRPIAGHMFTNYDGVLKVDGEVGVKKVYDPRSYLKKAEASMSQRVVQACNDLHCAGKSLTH
BoNT F protease – BoNT/F light chain protease inhibitors, primary screen, biochemical, flow cytometry, MLPCN library | Botulinum neurotoxin type F light chain protease (Clostridium botulinum) | Multiplex microsphere protease cleavage assay | inhibition, % at 10 µM | hit rate 0.22% among 360,000; in the data active = inhibition above about 35%, passing the limit was not always enough; inconclusive = no clear call, values can overlap the other calls; also: plate controls were buffer without enzyme for full effect and enzyme alone for no effect
Anthrax LF inh2 – Bacillus anthracis LF protease inhibitors, primary screen, biochemical, multiplex microsphere, MLPCN library | AID 588501, 2011 | inhibition, % at 10 µM | Lethal factor (Bacillus anthracis), P15917 | hit rate 0.12% among 360,000 | multiplex microsphere protease cleavage assay; also: plate controls were buffer without enzyme for full effect and enzyme alone for no effect
GDH-TPI counter – GDH-TPI coupling enzyme inhibitors, primary screen, artefact control for M. tuberculosis FBA inhibitor project, biochemical, absorbance, full deck; GDH-TPI coupled enzyme counterscreen, NADH absorbance; inhibition, % at 4.8 µM; hit rate 1.2% among 360,000; in the data active = inhibition above about 30%;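 also: 0% = DMSO wells and 100% = wells lacking the enzyme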
Bead autofluor – compound fluorescence in toxin protease inhibitor counterscreen; compound autofluorescence counterscreen, microsphere flow cytometry; hits give high values; fluorescence intensity (test concentration not listed); hit rate 3.1% among 360,000; in the data active = fluorescence intensity above about 16000; inconclusive = no clear call, values can overlap the other calls
Active calls of the source: *; u = inconclusive; x = no result given; + = active, no number. This is a sample that favours compounds with a hit; in the whole collection about 6.7% have one here. Rule as the data show it, unless noted: active = inhibition above about 30%; inconclusive = no clear call, values can overlap the other calls; inactive = below that.

SMILES	BoNT-A LC inh2	FBA Mtb inh	BoNT F protease	Anthrax LF inh2	GDH-TPI counter	Bead autofluor
CCSc1nnc(NC(=O)CSc2nnc(Cc3cccn3C)n2-c2ccc(F)cc2)s1	-1	-2	5	-6	0	10306
COc1ccc(C2C3=C(CCCC3=O)Nc3n[nH]c(C)c32)cc1OC (stereo unspecified)	0	-1	-4	-5	8	4614
COc1ccc(C(=O)COc2ccc3ccc(=O)oc3c2)cc1	0	12	3	6	17	4099
CNC(=S)N1CCN(c2c(F)cc3c(=O)c(C(=O)O)cn(C4CC4)c3c2OC)CC1C (stereo unspecified)	0	14	-6	-6	9	2952
Cc1cc(Cl)c(S(=O)(=O)Nc2ccon2)cc1OCC(=O)NC1CCCCC1	-1	2	8	-15	3	10581
CC(C)C(=O)N1CCN(c2ccccc2NC(=O)c2cccc(Cl)c2)CC1	-1	2	-14	-5	3	3066
CC1CN(C2CCN(S(=O)(=O)Cc3ccccc3)CC2)CC(C)O1 (stereo unspecified)	0	-4	2	-2	-2	22746*
COc1ccc(C2=NN(C(=O)CCCC(=O)O)C(c3cccs3)C2)cc1OC (stereo unspecified)	1	26	-1	-3	3	4735
Cc1cc(C)cc(Oc2nn[nH]n2)c1	-1	2	-4	1	4	24301*
CCC(C)(C(=O)NC1CCCCC1)N(C(=O)c1cnccn1)c1c(C)n(C)n(-c2ccccc2)c1=O (stereo unspecified)	u	1	-2	0	1	21469*
COc1cc2c(cc1OC)C(c1cc3cc4c(cc3[nH]c1=O)OCO4)N(C(=O)C1CC1)CC2 (stereo unspecified)	0	11	1	0	38*	12878
Cc1cc(OCC(=O)N2CCc3ccccc3C2)c2c(-c3ccccc3)cc(=O)oc2c1	0	-2	5	-4	10	4459
O=C(CN1CCN(Cc2ccccc2)CC1)N/N=C/C=C/c1ccco1	0	0	-6	-3	33*	1951
CCn1c2ccccc2c2cc(/C=N/NC(=O)c3ccccc3C)ccc21	2	5	-3	-1	35*	7653
O=C(NCc1ccco1)c1ccccc1	x	2	x	x	3	x
COCCn1c(SCC(=O)OC(C)C)nnc1-c1ccccc1	-3	-1	-3	-7	7	24184*
CCOC(=O)CC1ON(C)C(=O)N1c1ccc([N+](=O)[O-])cc1 (stereo unspecified)	2	1	13	4	19	4117
Cc1cc2c3c(c1C)C1(C(=O)N3C(C)(C)CC2C)C(C#N)=C(N)Oc2n[nH]c(C)c21 (stereo unspecified)	0	-2	-1	2	5	8183
Cn1c(SCCOc2ccc(Cl)cc2)nnc1-c1ccncc1	0	-4	-1	4	9	23566*
COc1ccc(N2CCN(c3oc(COc4ccccc4Cl)nc3C#N)CC2)cc1	u	-1	-1	-10	11	19893*
CCN(CC)c1ccc(/C=N/NC(=O)c2c[nH]c3ccccc23)cc1	0	24	-1	-3	30	1920
COc1cc2c(cc1O)CC[n+]1cc3c(OC)c(OC)ccc3cc1-2	-1	-4	-5	-2	33*	4056
Cc1ccc(C2C(C#N)=C3N=C(N)c4ccccc4N3C3=C2C(=O)CCC3)cc1 (stereo unspecified)	0	-3	-7	2	31*	3276
N#Cc1ccc(-c2nc3ccc(Br)cn3c2Cc2ccccc2C(F)(F)F)cc1	4	1	0	3	x	6635
COc1cc(C(=O)NNC(=S)NC(=O)/C=C/c2ccccc2)cc(OC)c1OC	4	2	u	-17	43*	3026
SMILES	BoNT-A LC inh2	FBA Mtb inh	BoNT F protease	Anthrax LF inh2	GDH-TPI counter	Bead autofluor
CCOC(=O)C1(Cc2ccccc2)CCCN(Cc2ccccn2)C1 (stereo unspecified)	0	0	0	-9	-3	4375
Cc1ccc2nc(NC(=O)CCNS(=O)(=O)c3cccs3)sc2c1	0	-1	9	-8	4	10854
CCCCCCCCn1c(N2CCN(c3cccc(Cl)c3)CC2)nc2c1c(=O)[nH]c(=O)n2C	0	-3	0	5	-7	9367
O=C(COC(=O)/C=C/c1ccccc1Cl)NC(=O)NCc1ccccc1	1	-2	0	3	13	3900
NC(=O)c1cccc2c1-c1ccccc1/C2=N/NC(N)=S	-14	-2	-66	-12	41*	3129
O=C(CCCOc1ccc(Cl)cc1Cl)N1CCN(c2ccccn2)CC1	-3	5	-3	-5	3	16837*
COCCCN=CC1=C(O)CC(C)(C)CC1=O	u	-1	-1	-3	6	23898*
CCOC(=O)c1c(-c2ccc(C)o2)csc1NC(=O)CN(C)CC(=O)Nc1ccc(C)cc1	1	-3	1	-4	-8	20236*
CCc1ccccc1NC(=O)CSc1n[nH]c(-c2cccnc2)n1	0	-2	-18	5	-8	3495
O=C(COC(=O)c1c(Cl)cccc1Cl)NCC1CCCO1 (stereo unspecified)	-1	2	-1	4	4	u
O=C(NN=Cc1ccc2c(c1)OCO2)c1ccncc1	0	0	8	0	33*	3938
Cc1ccc2nc(-c3ccc(NC(=O)C(C)Sc4nncs4)cc3)sc2c1 (stereo unspecified)	0	15	-5	2	34*	5001
C=C(Cl)COc1ccc2c(CCCC)cc(=O)oc2c1	0	24	-10	0	2	2484
Cc1ccc(S(=O)(=O)N2CCCOC2CNC(=O)C(=O)NCCC2=CCCCC2)cc1 (stereo unspecified)	-1	1	-7	-3	6	2021
O=C(O)c1cc[c]([Hg][Cl])cc1	60*	10	-4	-22	28	9321
N#Cc1nc(-c2cccs2)oc1NCc1ccc(Cl)cc1	0	+	4	-3	7	2634
CN1/C(=C\P(=O)(N(C)C)N(C)C)C(C)(C)c2ccccc21	2	4	-2	-1	14	6518
Cn1c(SCc2ccc(C#N)cc2)nnc1-c1ccccc1	0	-2	-7	4	-6	3144
COc1ccc(C(=O)/C=C/N(C)C)cc1OC	-1	0	-1	-3	34*	2665
N#Cc1c(=O)c2nc(NCc3ccccc3)ncc2n2ccccc12	0	22	0	3	18	23674*
O=C(CNC(=O)c1cccc(F)c1)OCC(=O)N1CCCc2ccccc21	0	1	2	-10	6	6855
